Measurements from the supplement of paper PMC8866396.
± gives the standard deviation of the averaged measurements.

Assays:
IL-6-GFP PC-9GR = test: cell viability (CCK-8 OD) relative to DMSO control (fraction of control); higher = more viable cells; settings: compound concentration: 10 uM; treatment time: 48 h
Method in brief: (§1)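 Compounds from a purchased library of 510 were each tested at a final 10 μM for 48 h on PC-9 and PC-9GR lung cancer cells plated at 3000 cells/well in 96-well plates. These cells overexpressed IL-6-GFP from a lentiviral construct. Viability came from CCK-8 absorbance, given as the optical density of each well over that of the vehicle control well, across independent replicates numbering two.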

IL-6-GFP PC-9 = test: as above; settings: compound concentration: 10 uM; treatment time: 48 h
Method in brief: as §1

SMILES	cell viability (IL-6-GFP PC-9GR)	cell viability (IL-6-GFP PC-9)
CC12CCC3c4ccc(O)cc4CC(CCCCCCCCCS(=O)CCCC(F)(F)C(F)(F)F)C3C1CCC2O (stereo not given) [Fulvestrant]	1.14 ± 0.072	1.024 ± 0.0045
Cc1nnc(C(=O)NC(C)(C)c2nc(C(=O)NCc3ccc(F)cc3)c([O-])c(=O)n2C)o1.[K+] [Raltegravir potassium]	1.37 ± 0.48	1.12 ± 0.16
CS(=O)(=O)n1cc2c(n1)CN(C1COC(c3cc(F)ccc3F)C(N)C1)C2 (stereo not given) [Omarigliptin (MK-3102)]	0.931 ± 0.14	1.02 ± 0.25
Cc1nc(Nc2ccc(F)cc2)nc(N2CCc3ccccc3C2C)c1C.Cl (stereo not given) [Revaprazan Hydrochloride]	1.63 ± 0.64	1.14 ± 0.043
COC1CC2CCC(C)C(O)(O2)C(=O)C(=O)N2CCCCC2C(=O)OC(C(C)CC2CCC(OC(=O)C(C)(CO)CO)C(OC)C2)CC(=O)C(C)/C=C(\C)C(O)C(OC)C(=O)C(C)CC(C)/C=C/C=C/C=C/1C (stereo not given)	0.524 ± 0.54	0.698 ± 0.12
CC(=O)OC(C)OC(=O)C(C)c1ccc(-c2ccccc2)c(F)c1 (stereo not given) [Flurbiprofen Axetil]	1.17 ± 0.29	1.16 ± 0.038
CC(=O)OC1(C(C)=O)CCC2C3C=C(C)C4=CC(=O)CCC4(C)C3CCC21C (stereo not given) [Megestrol Acetate]	1.22 ± 0.09	1.13 ± 0.1
CCC1=CC2CN(C1)Cc1c([nH]c3ccccc13)C(C(=O)OC)(c1cc3c(cc1OC)N(C)C1C(O)(C(=O)OC)C(OC(C)=O)C4(CC)C=CCN5CCC31C54)C2.O=C(O)C(O)C(O)C(=O)O.O=C(O)C(O)C(O)C(=O)O (stereo not given) [Vinorelbine Tartrate]	0.559 ± 0.13	0.566 ± 0.081
O=c1cc[nH]c(=O)[nH]1 [Uracil]	0.909 ± 0.021	0.701 ± 0.11
C/C=C(/C)C(=O)OC1C(OC(C)=O)C2(CO)C(O)CC3(C)C(=CCC4C5(C)CCC(OC6OC(C(=O)O)C(OC7OC(CO)C(O)C(O)C7O)C(O)C6OC6OC(CO)C(O)C(O)C6O)C(C)(CO)C5CCC43C)C2CC1(C)C (stereo not given) [Escin]	0.999 ± 0.079	1.14 ± 0.22
CC(Nc1ncnc2[nH]cnc12)c1cc2cccc(Cl)c2c(=O)n1-c1ccccc1 (stereo not given) [Duvelisib (IPI-145, INK1197)]	1.42 ± 0.39	1.1 ± 0.12
CCC1(O)C(=O)OCc2c1cc1n(c2=O)Cc2cc3cc(O)ccc3nc2-1 [(S)-10-Hydroxycamptothecin]	0.466 ± 0.076	0.433 ± 0.032
CCC1(O)C(=O)OCc2c1cc1n(c2=O)Cc2cc3cc(O)ccc3nc2-1 (stereo not given) [Hydroxy Camptothecine]	0.38 ± 0.2	0.404 ± 0.042
COc1ccc2c(c1)nc(S(=O)Cc1ncc(C)c(OC)c1C)[n]2[Na] (stereo not given) [Esomeprazole sodium]	1.26 ± 0.2	0.939 ± 0.16
C=CC(=O)N1CCCC(n2nc(-c3ccc(Oc4ccccc4)cc3)c3c(N)ncnc32)C1 (stereo not given)	0.572 ± 0.048	0.509 ± 0.18
CC1CNc2c(cccc2S(=O)(=O)NC(CCCNC(=N)N)C(=O)N2CCC(C)CC2C(=O)O)C1.O (stereo not given) [Argatroban Monohydrate]	1.49 ± 0.35	1.12 ± 0.23
CC(C(=O)O)c1ccc(-c2ccccc2)c(F)c1 (stereo not given) [Flurbiprofen]	1.04 ± 0.39	0.9552 ± 0.0084
CS(=O)(=O)Nc1cc2occ(NC=O)c(=O)c2cc1Oc1ccccc1 [Iguratimod]	1.46 ± 0.37	1.02 ± 0.19
CC(=O)OC1CCC2(C)C(=CCC3C2CCC2(C)C(c4cccnc4)=CCC32)C1 (stereo not given) [Abiraterone Acetate]	1.48 ± 0.41	0.929 ± 0.21
CC1CC2C3CC(F)C4=CC(=O)C=CC4(C)C3(F)C(O)CC2(C)C1(O)C(=O)CO (stereo not given) [Diflorasone]	0.825 ± 0.11	0.833 ± 0.23
COc1cc2nccc(Oc3ccc(NC(=O)C4(C(=O)Nc5ccc(F)cc5)CC4)cc3)c2cc1OC.O=C(O)CC(O)C(=O)O [Cabozantinib malate (XL184)]	0.81 ± 0.13	0.958 ± 0.062
CC1CC2C3CCC4=CC(=O)C=CC4(C)C3C(=O)CC2(C)C1(O)C(=O)CO (stereo not given) [Meprednisone]	1.25 ± 0.14	1.46 ± 0.35
NC(CC(=O)N1CCn2c(nnc2C(F)(F)F)C1)Cc1cc(F)c(F)cc1F (stereo not given) [Sitagliptin]	1.62 ± 0.63	1.14 ± 0.12

SMILES	cell viability (IL-6-GFP PC-9GR)	cell viability (IL-6-GFP PC-9)
O=c1[nH]cc(F)c(=O)[nH]1 [Fluorouracil (5-Fluoracil, 5-FU)]	0.731 ± 0.011	0.537 ± 0.12
CC(C)CC(NC(=O)C(Cc1ccccc1)NC(=O)c1cnccn1)B(O)O (stereo not given) [Bortezomib (PS-341)]	0.105 ± 0.11	0.14 ± 0.057
Cn1c(=O)cc(N2CCCC(N)C2)n(Cc2ccccc2C#N)c1=O (stereo not given) [Alogliptin]	0.0419 ± 0.21	1.29 ± 0.11
CC(=O)OC1C(=O)C2(C)C(O)CC3OCC3(OC(C)=O)C2C(OC(=O)c2ccccc2)C2(O)CC(OC(=O)C(O)C(NC(=O)c3ccccc3)c3ccccc3)C(C)=C1C2(C)C (stereo not given) [Paclitaxel]	0.576 ± 0.036	0.57 ± 0.026
Cc1cn(-c2cc(NC(=O)c3ccc(C)c(Nc4nccc(-c5cnccn5)n4)c3)cc(C(F)(F)F)c2)cn1 [Radotinib]	0.7942 ± 0.0035	1.1 ± 0.038
CCS(=O)(=O)N1CC(CC#N)(n2cc(-c3ncnc4[nH]ccc34)cn2)C1.O=P(O)(O)O [Baricitinib phosphate]	0.391 ± 0.7	1.0937 ± 7.8e-05
Nc1ccn(C2OC(CO)C(O)C2(F)F)c(=O)n1 (stereo not given) [Gemcitabine]	0.5847 ± 0.0053	0.5589 ± 0.0046
CC(C)(O)CNc1nc(Nc2ccnc(C(F)(F)F)c2)nc(-c2cccc(C(F)(F)F)n2)n1 [Enasidenib (AG-221)]	1.25 ± 0.65	1.03 ± 0.018
CC12CCC(=O)C=C1CCC1C2C(O)CC2(C)C1CCC2(O)C(=O)CO (stereo not given) [Hydrocortisone]	1.41 ± 0.42	0.995 ± 0.24
COc1cc2nccc(Oc3ccc(NC(=O)NC4CC4)c(Cl)c3)c2cc1C(N)=O.CS(=O)(=O)O [lenvatinib Mesylate]	1.15 ± 0.17	0.265 ± 0.16
CC1CC2C3CCC4=CC(=O)C=CC4(C)C3(Cl)C(O)CC2(C)C1(OC(=O)c1ccco1)C(=O)CCl (stereo not given) [Mometasone furoate]	1.12 ± 0.11	0.93 ± 0.076
CCC1(O)CC2CN(CCc3c([nH]c4ccccc34)C(C(=O)OC)(c3cc4c(cc3OC)N(C)C3C(O)(C(=O)OC)C(OC(C)=O)C5(CC)C=CCN6CCC43C65)C2)C1.O=S(=O)(O)O (stereo not given) [Vinblastine sulfate]	0.475 ± 0.069	0.655 ± 0.084
N#Cc1ccc(C2CCCc3cncn32)cc1 (stereo not given) [Fadrozole]	0.6645 ± 0.0044	1.18 ± 0.074
CC(OC1OCCN(Cc2n[nH]c(=O)[nH]2)C1c1ccc(F)cc1)c1cc(C(F)(F)F)cc(C(F)(F)F)c1 (stereo not given) [Aprepitant]	1.01 ± 0.071	0.767 ± 0.041
O=C(O)c1cc(O)c(O)c(O)c1 [Gallic acid]	0.792 ± 0.22	0.369 ± 0.14
CCC(C(=O)O)c1ccc(N2Cc3ccccc3C2=O)cc1 (stereo not given) [Indobufen]	0.908 ± 0.059	1.11 ± 0.049
C=CC1CC1(NC(=O)C1CC(Oc2ncc(OC)c3ccc(Cl)cc23)CN1C(=O)C(NC(=O)OC(C)(C)C)C(C)(C)C)C(=O)NS(=O)(=O)C1CC1 (stereo not given) [Asunaprevir]	1.24 ± 0.26	1.05 ± 0.46
CC1=NN(c2ccc(C)c(C)c2)C(=O)/C1=N\Nc1cccc(-c2cccc(C(=O)O)c2)c1O.NCCO.NCCO [Eltrombopag Olamine]	1.23 ± 0.034	0.966 ± 0.02
CC(C(=O)O)c1ccc2c(c1)Cc1cccnc1O2 (stereo not given) [Pranoprofen]	1.12 ± 0.019	1.25 ± 0.055
O=C(O)COC(=O)Cc1ccccc1Nc1c(Cl)cccc1Cl [Aceclofenac]	1.29 ± 0.4	1.1 ± 0.052
C=CC1CN2CCC1CC2C(O)c1ccnc2ccc(OC)cc12.Cl.O.O (stereo not given) [Quinine HCl Dihydrate]	1.2 ± 0.21	1.19 ± 0.04
Cc1oncc1C(=O)Nc1ccc(C(F)(F)F)cc1 [Leflunomide]	1.1 ± 0.067	0.683 ± 0.21
